C diff HTS: C. difficile growth inhibitors, primary screen, HTS. Clostridium difficile clinical isolate growth, OD600, 24 h; stronger effect = lower value. growth activity, negative = inhibition, % at 16 µg/mL (by protocol). 0.25% of 86,000 active. AID 1259249, 2017;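 active means mean growth activity at or below -80% and every replicate also at or below -80%; inconclusive means mean at or below -80% but some replicate above -80%; inactive means mean growth activity above -80%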;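 further: 0% = DMSO wells and -100% = levofloxacin 16 µg/mL wells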
Pf Dd2 growth: P. falciparum Dd2 growth inhibitors, primary screen, SYBR Green fluorescence, single dose replicates; 72 h; stronger effect = lower value; activity change, % at 10 µM; 2.3% of 94,000 active; in the data active means activity change below about -80%; inconclusive means no clear call, values can overlap the other calls
Numbers without * were called inactive; ? = inconclusive; nt = not tested or not shown. A selection: hits, their analogues and other compounds. The true share with any hit is near 2.3%.

SMILES | C diff HTS | Pf Dd2 growth
C[C@@H]1CN([C@H](C)CO)C(=O)c2cc(NC(=O)C3CCCCC3)ccc2O[C@@H]1CN(C)Cc1ccc(C(=O)Nc2ccccc2N)cc1 | -1 | -83*
COc1ccc2c3c(n(C)c2c1)[C@H](CO)N(C(=O)Nc1cccc(F)c1)CC31CN(C)C1 | -10 | -80
C[C@@H]1CN([C@H](C)CO)C(=O)c2c(c3ccccc3n2C)-c2ccccc2CO[C@H]1CN(C)Cc1cccc(C(F)(F)F)c1 | 3 | -84*
C[C@@H]1CCCCO[C@@H](CN(C)C(=O)C2CCCCC2)[C@@H](C)CN([C@H](C)CO)C(=O)c2cc(NC(=O)Cc3ccccc3)ccc2O1 | 11 | -50
C[C@H](CO)N1C[C@H](C)[C@H](CN(C)C(=O)Nc2ccc(C(F)(F)F)cc2)Oc2ccc(NS(=O)(=O)c3ccc(F)cc3)cc2C1=O | -8 | -5
Cc1ccccc1-c1ccc2c(c1)O[C@H](CN(C)CC1CC1)[C@H](C)CN([C@@H](C)CO)S2(=O)=O | -10 | -44
C[C@@H]1CN([C@H](C)CO)C(=O)c2cc(C#Cc3ccncc3)cnc2O[C@H]1CN(C)CC1CCCC1 | -1 | -14
C[C@@H](O)C#Cc1ccc2c(c1)O[C@@H](CN(C)Cc1ccccn1)[C@@H](C)CN([C@@H](C)CO)S2(=O)=O | 1 | -11
COc1cccc(C(=O)Nc2ccc3c(c2)OC[C@@H](C)N(C(C)=O)C[C@H](C)[C@H](OC)CN(C)C3=O)c1 | nt | -10
COc1ccccc1CN1CC[C@@H]2[C@H](CO)Nc3ccc(C#Cc4ccccc4)cc3[C@@H]21 | -99* | -51
Cc1noc(C)c1S(=O)(=O)Nc1ccc2c(c1)C(=O)N([C@@H](C)CO)C[C@H](C)[C@H](CN(C)Cc1ccncc1)OCCCC[C@@H](C)O2 | 1 | -24
O=C(C[C@@H]1C[C@H]2c3cc(NS(=O)(=O)c4ccc(F)cc4)ccc3O[C@H]2[C@@H](CO)O1)NCc1cccc(F)c1 | 4 | -4
CO[C@H]1CC[C@@H]2CCN(C)C(=O)[C@@H](C)[C@H](OC)CN(C)C(=O)c3cccc(C#N)c3OC[C@@H]1O2 | nt | 16
CC(C)NC(=O)Nc1cccc2c1O[C@H](CN(C)Cc1ccc(-c3ccccc3)cc1)[C@@H](C)CN([C@H](C)CO)C2=O | 54 | -45
COc1ccc(S(=O)(=O)Nc2ccc3c(c2)C(=O)N([C@@H](C)CO)C[C@H](C)[C@@H](CN(C)C(=O)c2ccncc2)OCCCC[C@H](C)O3)cc1 | 2 | -29
COc1cccc(NC(=O)N(C)C[C@H]2Oc3cc(C#Cc4ccncc4)ccc3S(=O)(=O)N([C@H](C)CO)C[C@H]2C)c1 | -2 | -47
CCc1nc(N2[C@@H](C#N)[C@H](c3ccccc3-c3ccccc3F)[C@@H]2CO)sc1C | 18 | 23
O=C(C[C@@H]1CC[C@@H]2[C@H](COC[C@H](O)CN2C(=O)Nc2ccc3c(c2)OCO3)O1)N1CCN(c2ccccc2)CC1 | 24 | 3
C[C@@H]1CN([C@@H](C)CO)C(=O)c2cccc(NS(=O)(=O)c3cccs3)c2O[C@@H]1CN(C)S(C)(=O)=O | 2 | 5
C[C@@H]1CCCCO[C@H](CN(C)Cc2ccc(Cl)c(Cl)c2)[C@H](C)CN([C@@H](C)CO)C(=O)c2cc(NC(=O)Nc3ccc4c(c3)OCO4)ccc2O1 | 5 | -86*
COc1ccc(NC(=O)Nc2ccc3c(c2)C(=O)N([C@H](C)CO)C[C@H](C)[C@@H](CN(C)Cc2ccc(C(F)(F)F)cc2)OCCCC[C@H](C)O3)cc1 | 6 | -1
CN(C)CC(=O)N[C@@H]1C=C[C@H](CC(=O)NCCN2CCCCC2)O[C@H]1CO | nt | 4
COc1ccc2c3c([nH]c2c1)[C@H](CO)N(Cc1cc(F)ccc1F)CC31CN(C(=O)C2CCC2)C1 | -7 | -88*
COc1ccc2c3c([nH]c2c1)[C@H](CO)N(Cc1cccc(F)c1)CC31CCN(C(C)=O)CC1 | 4 | -83*
COc1ccc2c3c([nH]c2c1)[C@@H](CO)N(C(=O)C1CCCC1)CC31CCN(C(=O)NC(C)C)CC1 | -6 | -35
SMILES | C diff HTS | Pf Dd2 growth
C[C@H](CO)N1C[C@H](C)[C@H](CN(C)C(=O)C2CC2)Oc2cc(C#Cc3ccccc3)ccc2S1(=O)=O | -3 | -92*
COc1ccc2c3c(n(C)c2c1)[C@@H](CO)N(C(=O)c1ccc(F)cc1)CC31CCN(C(C)=O)CC1 | 1 | 15
O=C(C[C@@H]1C[C@@H]2c3cc(NC(=O)C4CCOCC4)ccc3O[C@@H]2[C@H](CO)O1)NCc1cccc(F)c1 | -26 | 2
C[C@@H]1CCCCO[C@H](CN(C)C(=O)Nc2ccc(C(F)(F)F)cc2)[C@@H](C)CN([C@@H](C)CO)C(=O)c2cc(NC(=O)Nc3ccccc3)ccc2O1 | -6 | -85*
COc1ccc2c3c([nH]c2c1)[C@@H](CO)N(S(=O)(=O)c1cn(C)cn1)CC31CCN(Cc2ccccc2F)CC1 | 2 | -46
C[C@@H]1CN([C@H](C)CO)C(=O)c2cc(NC(=O)Cc3ccccc3)ccc2O[C@@H]1CN(C)Cc1ccc(C(=O)Nc2ccccc2N)cc1 | 0 | -85*
C[C@H](CO)N1C[C@H](C)[C@@H](CN(C)Cc2ccc(C(=O)O)cc2)Oc2ccc(NC(=O)Nc3ccc4c(c3)OCO4)cc2CC1=O | -7 | 3
C[C@H]1CN([C@@H](C)CO)C(=O)Cc2cc(NC(=O)C3CCCCC3)ccc2O[C@H]1CN(C)C(=O)NC1CCCCC1 | -3 | -9
CO[C@H]1CN(C)C(=O)c2ccc(NC(=O)CC(F)(F)F)cc2OC[C@@H](C)N(CC2CC2)C[C@@H]1C | nt | 19
Cn1cnc(S(=O)(=O)N[C@@H]2CC[C@@H](CC(=O)NCC3CCCCC3)O[C@H]2CO)c1 | -4 | 6
COc1ccc(S(=O)(=O)N2CC3(CN(C(=O)CN(C)C)[C@H](CO)c4c3c3ccc(OC)cc3n4C)C2)cc1 | -5 | -84*
CCC(=O)Nc1ccc2c(c1)C(=O)N(C)[C@H]1CC[C@@H](CC(=O)NCc3ccccc3Cl)O[C@@H]1CO2 | -2 | -9
COc1ccc2c3c(n(C)c2c1)[C@@H](CO)N(Cc1ccc(F)cc1)CC31CCN(CC2CC2)CC1 | 0 | -86*
COc1ccc2c3c([nH]c2c1)[C@H](CO)N(C)CC31CCN(S(=O)(=O)c2ccc(C)cc2)CC1 | -4 | -23
C[C@@H]1CN([C@@H](C)CO)C(=O)Cc2cc(NC(=O)Nc3ccc4c(c3)OCO4)ccc2O[C@H]1CN(C)Cc1ccc(Oc2ccccc2)cc1 | 11 | -81*
COc1ccc(S(=O)(=O)Nc2ccc3c(c2)C(=O)N([C@@H](C)CO)C[C@H](C)[C@@H](CN(C)Cc2ccc(C(=O)Nc4ccccc4N)cc2)O3)cc1 | -5 | -56
COc1ccc(S(=O)(=O)N(C)C[C@@H]2Oc3c(NC(=O)CCCCCC(=O)Nc4ccccc4N)cccc3C(=O)N([C@H](C)CO)C[C@@H]2C)cc1 | 0 | -85*

Screens deposited in PubChem BioAssay by Broad Institute.
